Calls of active or inactive are those of the source. How the source made its calls: active means hit-call score of the fitted dose curve at least 0.9, where 1 is the maximum; inactive means score below 0.9.
Key:
Details in all cases: mRNA level, 48 h; actives raise or lower the signal
[1] = read-out: Alkaline Phosphatase, Placental (ALPP) gene, ALPP (gene 250); assay: LTEA_HepaRG_ALPP: Life Technologies and Expression Analysis (LTEA) Assay for Alkaline Phosphatase, Placental (ALPP) gene using HepaRG (AID 2283468)
Method in brief: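 Differentiated human HepaRG cells were plated and cultured 48 h, then exposed in duplicate for 48 h in serum-free induction medium to eight half-log concentrations from 100 uM in 0.5% DMSO. ALPP mRNA was measured by TaqMan qRT-PCR, normalized to ACTB, GAPDH, POLR2A.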

[2] = read-out: Bcl-2 (BAD) gene, BAD (gene 572); assay: LTEA_HepaRG_BAD: Life Technologies and Expression Analysis (LTEA) Assay for Bcl-2 (BAD) gene using HepaRG (AID 2283469)
Method in brief: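 Differentiated HepaRG cells were exposed in duplicate in 0.5% DMSO for 48 h to eight-point half-log concentrations up to 100 uM. BAD mRNA was measured by Fluidigm TaqMan qRT-PCR, normalized to ACTB, GAPDH and POLR2A, and fitted bidirectionally against DMSO.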

[3] = read-out: Bcl-2 (BAX) gene, BAX (gene 581); assay: LTEA_HepaRG_BAX: Life Technologies and Expression Analysis (LTEA) Assay for Bcl-2 (BAX) gene using HepaRG (AID 2283470)
Method in brief: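 Concentration-response endpoint fitted in both directions relative to 0.5% DMSO vehicle. Human HepaRG cultures receive test chemicals for 48 h at up to 100 uM; BAX mRNA is quantified by qRT-PCR against housekeeping genes.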

[4] = read-out: adenosine kinase (ADK) gene, ADK (gene 132); assay: LTEA_HepaRG_ADK: Life Technologies and Expression Analysis (LTEA) Assay for adenosine kinase (ADK) gene using HepaRG (AID 2283471)
Method in brief: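 HepaRG (human liver), 48 h chemical exposure, 8-pt half-log series, top 100 uM, 0.5% DMSO vehicle. Readout: ADK mRNA by qRT-PCR vs housekeeping genes; bidirectional curve fit relative to DMSO baseline.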

[5] = read-out: Alpha-fetoprotein (AFP) gene, AFP (gene 174); assay: LTEA_HepaRG_AFP: Life Technologies and Expression Analysis (LTEA) Assay for Alpha-fetoprotein (AFP) gene using HepaRG (AID 2283472)
Method in brief: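 After a 48 h plating period, cells are moved to serum-free induction medium and dosed in duplicate (100 uM maximum, half-log dilutions, 0.5% DMSO) for another 48 h. Total RNA goes to TaqMan qRT-PCR; AFP signal is housekeeping-normalized.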

BCL2L11 (gene 10018) = assay: LTEA_HepaRG_BCL2L11: Life Technologies and Expression Analysis (LTEA) Assay for Bcl-2 (BCL2L11) gene using HepaRG (AID 2283473)
Method in brief: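 Differentiated human HepaRG cells in serum-free induction medium were exposed in duplicate for 48 h to eight concentrations (top 100 uM, half-log steps, 0.5% DMSO). BCL2L11 mRNA was quantified by TaqMan qRT-PCR, normalized to ACTB/GAPDH/POLR2A, bidirectional fit versus DMSO.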

[6] = read-out: Apolipoprotein A-V (APOA5) gene, APOA5 (gene 116519); assay: LTEA_HepaRG_APOA5: Life Technologies and Expression Analysis (LTEA) Assay for Apolipoprotein A-V (APOA5) gene using HepaRG (AID 2283474)
Method in brief: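 Differentiated human HepaRG cells were exposed in duplicate for 48 h to eight half-log concentrations from 100 uM in 0.5% DMSO. APOA5 mRNA was quantified by TaqMan qRT-PCR, normalized to ACTB, GAPDH and POLR2A, and fitted bidirectionally against DMSO.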

[7] = read-out: Apoptosis regulator Bcl-2 (Homo sapiens) (UniProt P10415); assay: LTEA_HepaRG_BCL2: Life Technologies and Expression Analysis (LTEA) Assay for Bcl-2 gene using HepaRG (AID 2283475)
Method in brief: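 Expression change of BCL2 mRNA in HepaRG after 48 h dosing, quantified by TaqMan qRT-PCR against three endogenous controls. Concentration-response used eight points up to 100 uM, vehicle 0.5% DMSO.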

[8] = read-out: Bcl-2 (BID) gene, BID (gene 637); assay: LTEA_HepaRG_BID: Life Technologies and Expression Analysis (LTEA) Assay for Bcl-2 (BID) gene using HepaRG (AID 2283476)
Method in brief: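 Gain or loss of BID expression is fitted relative to 0.5% DMSO vehicle. Human HepaRG liver cells received a 48 h chemical exposure over an eight-point concentration range.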

Caspase-3 (Homo sapiens) = Caspase-3 (Homo sapiens) (UniProt P42574); assay: LTEA_HepaRG_CASP3: Life Technologies and Expression Analysis (LTEA) Assay for cysteine-aspartic acid protease (CASP3) using HepaRG (AID 2283477)
Method in brief: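 Differentiated human HepaRG cells in serum-free induction medium were exposed 48 h to 8-point half-log concentrations from 100 uM (0.5% DMSO vehicle). CASP3 mRNA was measured by qRT-PCR, normalised to ACTB, GAPDH and POLR2A, with bidirectional fitting against DMSO.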

Measured: AC50

Sequence of Apoptosis regulator Bcl-2 (Homo sapiens) (P10415 whole entry, looked up): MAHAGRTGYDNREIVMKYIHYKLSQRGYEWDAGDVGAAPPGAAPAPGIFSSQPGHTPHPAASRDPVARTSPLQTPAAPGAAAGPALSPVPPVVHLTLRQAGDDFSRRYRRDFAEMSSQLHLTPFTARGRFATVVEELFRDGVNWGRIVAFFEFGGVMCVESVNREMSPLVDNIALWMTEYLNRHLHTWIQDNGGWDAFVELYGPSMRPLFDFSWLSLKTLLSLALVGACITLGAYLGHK
Sequence of Caspase-3 (Homo sapiens) (P42574 whole entry, looked up): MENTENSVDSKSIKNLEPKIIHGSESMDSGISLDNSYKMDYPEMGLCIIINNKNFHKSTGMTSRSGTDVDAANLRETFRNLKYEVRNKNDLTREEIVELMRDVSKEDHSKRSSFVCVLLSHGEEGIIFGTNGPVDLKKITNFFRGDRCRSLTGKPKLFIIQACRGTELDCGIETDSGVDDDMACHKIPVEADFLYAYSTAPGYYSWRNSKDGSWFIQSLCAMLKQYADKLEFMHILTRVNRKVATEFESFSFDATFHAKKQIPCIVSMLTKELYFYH

Cc1nc(C)nc(N2C[C@@H](C)N(c3ccnc([C@@H](C)O)n3)[C@@H](C)C2)n1
inactive: [1] | [2] | [3] | [4] | [5] | BCL2L11 (gene 10018) | [6] | [7] | [8] | Caspase-3 (Homo sapiens)

CCCCCCCCCCCC(=O)OC
inactive: [1] | [2] | [3] | [4] | [5] | BCL2L11 (gene 10018) | [6] | [7] | [8] | Caspase-3 (Homo sapiens)

Nc1ccccc1N
inactive: [1] | [2] | [7] | [8] | Caspase-3 (Homo sapiens)
active: [3] 40.6 µM | [4] 85.7 µM | [5] 72 µM | BCL2L11 (gene 10018) 50 µM | [6] 58.2 µM

CCCCCCCCCCCCCCCCCC(=O)O
inactive: [1] | [2] | [3] | [4] | [5] | BCL2L11 (gene 10018) | [6] | [7] | [8] | Caspase-3 (Homo sapiens)

C=CCOC(=O)c1ccccc1C(=O)OCC=C
inactive: [1] | [2] | [3] | [4] | [5] | BCL2L11 (gene 10018) | [6] | [7] | [8] | Caspase-3 (Homo sapiens)

Oc1ccc2c(c1)OC[C@@H](N1CCC(O)(c3ccc(F)cc3)CC1)[C@H]2O
inactive: [1] | [2] | [3] | [4] | [5] | BCL2L11 (gene 10018) | [6] | [7] | [8] | Caspase-3 (Homo sapiens)

Cc1cc(NC(=O)C(=O)O)cc(C)c1Oc1ccc(O)c2c1CCC2
inactive: [1] | [2] | [3] | [4] | BCL2L11 (gene 10018) | [6] | [7] | [8] | Caspase-3 (Homo sapiens)
active: [5] 9.92 µM

CC1=C(/C=C/C(C)=C/C=C/C(C)=C/CO)C(C)(C)CCC1
active: [6] 52.2 µM
inactive: [1] | [2] | [3] | [4] | [5] | BCL2L11 (gene 10018) | [7] | [8] | Caspase-3 (Homo sapiens)

CC1(C)CC(N=C=O)CC(C)(CN=C=O)C1 (centres undefined)
inactive: [1] | [2] | [3] | [4] | [5] | BCL2L11 (gene 10018) | [6] | [7] | [8] | Caspase-3 (Homo sapiens)

OC[C@@H](O)[C@@H](O)[C@H](O)[C@H](O)CO
inactive: [1] | [2] | [3] | [4] | [5] | BCL2L11 (gene 10018) | [6] | [7] | [8] | Caspase-3 (Homo sapiens)

CCc1c(C(=O)NN2CCCCC2)nn(-c2ccc(Cl)cc2Cl)c1-c1ccc(Br)cc1
active: [1] 12.3 µM | [3] 27.3 µM | [5] 25.1 µM | BCL2L11 (gene 10018) 7.59 µM | [6] 42 µM | [7] 20 µM | Caspase-3 (Homo sapiens) 50 µM
inactive: [2] | [4] | [8]

CC(=O)OCCOCCOCCOC(C)=O
inactive: [1] | [2] | [3] | [4] | [5] | BCL2L11 (gene 10018) | [6] | [8] | Caspase-3 (Homo sapiens)

CCCCC(CC)COC(=O)CC(C(=O)OCC(CC)CCCC)S(=O)(=O)O (centres undefined)
inactive: [1] | [3] | [5] | BCL2L11 (gene 10018) | [6] | [7]
active: [2] 80.7 µM | [4] 81.6 µM | [8] 50 µM | Caspase-3 (Homo sapiens) 81 µM

Cc1ccc(Cl)cc1
inactive: [1] | [2] | [3] | [4] | [5] | BCL2L11 (gene 10018) | [6] | [7] | [8] | Caspase-3 (Homo sapiens)

CCOC(=O)CCC(=O)OCC
active: [4] 79.3 µM
inactive: [1] | [2] | [3] | [5] | BCL2L11 (gene 10018) | [6] | [7] | [8] | Caspase-3 (Homo sapiens)

CN1CCCC1=O
inactive: [1] | [2] | [3] | [4] | [5] | BCL2L11 (gene 10018) | [6] | [8] | Caspase-3 (Homo sapiens)

CCCCCC(=O)O
inactive: [1] | [2] | [3] | [4] | [5] | BCL2L11 (gene 10018) | [6] | [7] | [8] | Caspase-3 (Homo sapiens)

CCNc1cccc(C)c1
inactive: [1] | [2] | [3] | [4] | [5] | BCL2L11 (gene 10018) | [6] | [8] | Caspase-3 (Homo sapiens)

O=C(N[C@@H](Cc1ccccc1)[C@@H](O)C(=O)N1C[C@@H](O)[C@@H](O)C1)c1cc2cc(Cl)ccc2[nH]1
inactive: [1] | [2] | [3] | [4] | [5] | BCL2L11 (gene 10018) | [6] | [8] | Caspase-3 (Homo sapiens)

Cc1ccc(C)c(C)c1
inactive: [1] | [2] | [3] | [4] | [5] | BCL2L11 (gene 10018) | [6] | [8] | Caspase-3 (Homo sapiens)

Clc1cc(Cl)c(Cl)cc1Cl
inactive: [1] | [2] | [3] | [4] | [5] | BCL2L11 (gene 10018) | [6] | [8] | Caspase-3 (Homo sapiens)

Cc1c(C(=O)O)c(O)cc2c1C(=O)c1c(O)c([C@@H]3O[C@H](CO)[C@@H](O)[C@H](O)[C@H]3O)c(O)c(O)c1C2=O
inactive: [1] | [2] | [3] | [4] | [5] | BCL2L11 (gene 10018) | [6] | [7] | [8] | Caspase-3 (Homo sapiens)

— PubChem BioAssay (EPA / NIEHS)
